# Data from paper PMC7862700, “An all-to-all approach to the identification of sequence-specific readers for epigenetic DNA modifications on cytosine”.
# What was measured:
# Assay in all cases: DAPPL (digital affinity profiling via proximity ligation, sequencing); 10 mM Tris-HCl pH 7.5, 50 mM NaCl, 1 mM DTT, 4% glycerol, room temperature, 30 min; GST-TFs on glutathione beads, 16-mer random dsDNA library, 0.1% formaldehyde crosslink after washing; high values mean tight binding
# FEV = biological target: T1, FEV (Homo sapiens, UniProt Q99581 1-238); details: protein: recombinant; tags: N-terminal GST; dsDNA, one strand shown
# T1 sequence: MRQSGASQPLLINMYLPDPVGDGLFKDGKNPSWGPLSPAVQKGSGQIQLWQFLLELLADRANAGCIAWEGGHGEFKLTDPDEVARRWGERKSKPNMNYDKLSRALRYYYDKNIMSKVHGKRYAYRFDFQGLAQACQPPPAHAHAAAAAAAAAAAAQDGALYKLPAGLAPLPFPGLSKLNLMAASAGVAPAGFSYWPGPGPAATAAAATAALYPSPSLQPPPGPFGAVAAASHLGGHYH
# Method in brief: (§1)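 Sequencing on an Illumina NextSeq500 followed washing, crosslinking with 0.1% formaldehyde, proximity ligation (BsaI/T4 ligase, 1 h, 37 °C) and PCR amplification of pools that had been incubated for 30 min at room temperature with 200 nmole of a random double-stranded 16-mer DNA library in Tris/NaCl/DTT/glycerol buffer. Each pool held DNA-barcoded human transcription factors, expressed in yeast as GST fusions and captured on glutathione beads, plus a tag-only sample. Binding signal is a hexamer's read frequency for a factor divided by its frequency in the tag-only sample.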
# ETV5 = ETV5 (Homo sapiens, UniProt P41161 1-510); details: protein: recombinant; tags: N-terminal GST; dsDNA, one strand shown
# Method in brief: as §1
# HSF1 = HSF1 (Homo sapiens, UniProt Q00613 1-529); details: protein: recombinant; tags: N-terminal GST; chain copies: 3; dsDNA, one strand shown
# Method in brief: as §1
# SPIC = biological target: T2, SPIC (Homo sapiens, UniProt Q8N5J4 1-248); details: protein: recombinant; tags: N-terminal GST; dsDNA, one strand shown
# T2 sequence: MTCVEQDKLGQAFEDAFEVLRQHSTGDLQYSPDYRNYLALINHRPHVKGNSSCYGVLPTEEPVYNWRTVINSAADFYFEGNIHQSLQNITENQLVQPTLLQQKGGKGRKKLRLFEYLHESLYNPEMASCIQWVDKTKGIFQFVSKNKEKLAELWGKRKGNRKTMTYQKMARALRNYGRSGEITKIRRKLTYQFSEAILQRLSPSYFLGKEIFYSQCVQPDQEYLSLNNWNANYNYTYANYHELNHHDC
# Method in brief: as §1
# ELF4 = ELF4 (Homo sapiens, UniProt Q99607 1-663); details: protein: recombinant; tags: N-terminal GST; dsDNA, one strand shown
# Method in brief: as §1
# ELK4 = biological target: T3, ELK4 (Homo sapiens, UniProt P28324-2 1-405); details: protein: recombinant; tags: N-terminal GST; dsDNA, one strand shown
# T3 sequence: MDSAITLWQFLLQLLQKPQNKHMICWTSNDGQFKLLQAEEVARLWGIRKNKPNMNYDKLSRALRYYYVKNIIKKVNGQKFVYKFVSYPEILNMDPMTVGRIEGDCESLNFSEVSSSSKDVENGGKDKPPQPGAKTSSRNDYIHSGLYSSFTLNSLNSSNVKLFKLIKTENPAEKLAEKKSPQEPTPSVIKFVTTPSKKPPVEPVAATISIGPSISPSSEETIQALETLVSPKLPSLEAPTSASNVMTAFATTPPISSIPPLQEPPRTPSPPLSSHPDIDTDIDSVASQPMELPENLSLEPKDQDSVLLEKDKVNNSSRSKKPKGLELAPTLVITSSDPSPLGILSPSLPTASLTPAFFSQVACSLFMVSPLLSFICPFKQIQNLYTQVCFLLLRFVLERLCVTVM
# Method in brief: as §1
# ETV2 = biological target: T4, ETV2 (Homo sapiens, UniProt O00321 1-342); details: protein: recombinant; tags: N-terminal GST; dsDNA, one strand shown
# T4 sequence: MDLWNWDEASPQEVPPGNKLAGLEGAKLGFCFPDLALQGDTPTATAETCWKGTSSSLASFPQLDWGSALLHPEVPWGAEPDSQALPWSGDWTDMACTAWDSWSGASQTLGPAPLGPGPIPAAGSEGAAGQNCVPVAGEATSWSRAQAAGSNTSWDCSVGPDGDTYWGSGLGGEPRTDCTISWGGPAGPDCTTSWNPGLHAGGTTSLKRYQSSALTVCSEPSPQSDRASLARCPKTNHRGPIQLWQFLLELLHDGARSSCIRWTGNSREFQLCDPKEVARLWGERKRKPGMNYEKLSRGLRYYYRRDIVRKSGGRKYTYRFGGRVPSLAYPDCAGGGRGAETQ
# Method in brief: as §1
# ELF3 = biological target: T5, ELF3 (Homo sapiens, UniProt P78545 1-371); details: protein: recombinant; tags: N-terminal GST; dsDNA, one strand shown
# T5 sequence: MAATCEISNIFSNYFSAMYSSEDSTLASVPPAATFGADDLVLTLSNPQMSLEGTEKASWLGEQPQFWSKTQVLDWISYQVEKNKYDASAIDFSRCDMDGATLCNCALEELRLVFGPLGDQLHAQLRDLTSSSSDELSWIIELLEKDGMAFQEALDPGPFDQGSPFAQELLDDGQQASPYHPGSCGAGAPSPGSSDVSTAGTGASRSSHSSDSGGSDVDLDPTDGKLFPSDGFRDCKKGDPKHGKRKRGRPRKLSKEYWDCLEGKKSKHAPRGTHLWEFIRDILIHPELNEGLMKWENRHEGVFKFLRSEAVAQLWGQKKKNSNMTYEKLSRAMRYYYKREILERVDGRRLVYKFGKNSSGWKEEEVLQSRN
# Method in brief: as §1
# CRX = CRX (Homo sapiens, UniProt O43186 1-299); details: protein: recombinant; tags: N-terminal GST; dsDNA, one strand shown
# Method in brief: as §1
# ETV1 = ETV1 (Homo sapiens, UniProt P50549 1-477); details: protein: recombinant; tags: N-terminal GST; dsDNA, one strand shown
# Method in brief: as §1
# ERF = biological target: T6, ERF (Homo sapiens, UniProt P50548 1-548); details: protein: recombinant; tags: N-terminal GST; dsDNA, one strand shown
# T6 sequence: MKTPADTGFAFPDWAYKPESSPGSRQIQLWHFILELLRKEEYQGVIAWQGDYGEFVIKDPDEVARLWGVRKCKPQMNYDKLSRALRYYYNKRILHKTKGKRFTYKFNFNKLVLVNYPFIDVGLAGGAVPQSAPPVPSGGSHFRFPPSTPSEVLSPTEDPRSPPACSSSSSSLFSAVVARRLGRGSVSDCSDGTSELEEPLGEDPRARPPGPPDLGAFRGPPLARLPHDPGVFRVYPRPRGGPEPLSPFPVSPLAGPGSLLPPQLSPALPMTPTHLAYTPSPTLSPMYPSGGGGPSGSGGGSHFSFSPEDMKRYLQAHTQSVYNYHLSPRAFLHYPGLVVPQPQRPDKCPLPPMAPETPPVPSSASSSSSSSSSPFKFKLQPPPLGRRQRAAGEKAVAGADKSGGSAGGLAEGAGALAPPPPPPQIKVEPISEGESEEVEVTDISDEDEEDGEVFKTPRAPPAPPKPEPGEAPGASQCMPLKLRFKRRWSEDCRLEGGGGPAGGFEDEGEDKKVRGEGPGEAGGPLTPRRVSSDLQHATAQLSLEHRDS
# Method in brief: as §1
# ETV3L = biological target: T7, ETV3L (Homo sapiens, UniProt Q6ZN32 1-361); details: protein: recombinant; tags: N-terminal GST; dsDNA, one strand shown
# T7 sequence: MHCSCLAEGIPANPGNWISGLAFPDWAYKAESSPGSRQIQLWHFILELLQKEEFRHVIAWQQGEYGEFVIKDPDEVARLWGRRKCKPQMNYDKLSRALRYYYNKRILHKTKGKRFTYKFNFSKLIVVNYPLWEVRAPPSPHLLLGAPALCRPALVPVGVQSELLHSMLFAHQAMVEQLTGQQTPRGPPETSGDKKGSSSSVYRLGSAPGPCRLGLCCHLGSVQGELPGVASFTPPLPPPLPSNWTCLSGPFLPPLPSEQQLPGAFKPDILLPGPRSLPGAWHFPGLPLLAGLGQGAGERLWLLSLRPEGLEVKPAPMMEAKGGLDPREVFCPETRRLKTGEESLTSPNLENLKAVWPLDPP
# Method in brief: as §1
# ETS2 = biological target: T8, ETS2 (Homo sapiens, UniProt P15036 1-469); details: protein: recombinant; tags: N-terminal GST; dsDNA, one strand shown
# T8 sequence: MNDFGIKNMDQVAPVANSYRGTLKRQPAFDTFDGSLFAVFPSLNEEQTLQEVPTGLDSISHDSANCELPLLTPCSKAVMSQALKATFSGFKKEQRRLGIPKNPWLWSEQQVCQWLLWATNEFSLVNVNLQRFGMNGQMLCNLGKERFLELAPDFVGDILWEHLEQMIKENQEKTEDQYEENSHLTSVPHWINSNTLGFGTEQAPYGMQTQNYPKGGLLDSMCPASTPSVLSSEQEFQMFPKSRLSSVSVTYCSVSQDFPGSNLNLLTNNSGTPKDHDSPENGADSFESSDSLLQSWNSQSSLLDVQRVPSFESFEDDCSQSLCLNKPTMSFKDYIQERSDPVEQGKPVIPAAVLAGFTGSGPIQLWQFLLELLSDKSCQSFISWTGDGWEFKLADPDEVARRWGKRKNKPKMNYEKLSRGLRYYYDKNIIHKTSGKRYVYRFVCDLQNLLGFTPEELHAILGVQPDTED
# Method in brief: as §1
# SPDEF = biological target: T9, SPDEF (Homo sapiens, UniProt O95238 1-335); details: protein: recombinant; tags: N-terminal GST; dsDNA, one strand shown
# T9 sequence: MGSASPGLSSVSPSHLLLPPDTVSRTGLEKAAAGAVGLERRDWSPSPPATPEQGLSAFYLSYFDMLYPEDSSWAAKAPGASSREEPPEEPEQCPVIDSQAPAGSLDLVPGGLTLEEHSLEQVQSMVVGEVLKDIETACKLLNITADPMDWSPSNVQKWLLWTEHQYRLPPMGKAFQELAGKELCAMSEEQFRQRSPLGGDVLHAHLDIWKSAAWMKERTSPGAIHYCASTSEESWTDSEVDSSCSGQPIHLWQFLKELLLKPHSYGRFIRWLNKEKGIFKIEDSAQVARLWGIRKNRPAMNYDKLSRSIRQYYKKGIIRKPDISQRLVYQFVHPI
# Method in brief: as §1
# ETV7 = biological target: T10, ETV7 (Homo sapiens, UniProt Q9Y603 1-341); details: protein: recombinant; tags: N-terminal GST; dsDNA, one strand shown
# T10 sequence: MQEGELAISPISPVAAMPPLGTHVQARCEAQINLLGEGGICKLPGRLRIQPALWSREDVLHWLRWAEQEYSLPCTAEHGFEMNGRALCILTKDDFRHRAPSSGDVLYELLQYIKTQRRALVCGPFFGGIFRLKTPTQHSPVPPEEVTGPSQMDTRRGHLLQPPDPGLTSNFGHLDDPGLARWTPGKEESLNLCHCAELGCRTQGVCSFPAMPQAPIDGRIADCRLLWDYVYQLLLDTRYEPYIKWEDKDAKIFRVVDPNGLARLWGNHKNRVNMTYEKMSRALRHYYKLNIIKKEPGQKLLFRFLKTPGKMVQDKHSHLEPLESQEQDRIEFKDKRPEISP
# Method in brief: as §1
# ELF5 = biological target: T11, ELF5 (Homo sapiens, UniProt Q9UKW6-2 1-255); details: protein: recombinant; tags: N-terminal GST; dsDNA, one strand shown
# T11 sequence: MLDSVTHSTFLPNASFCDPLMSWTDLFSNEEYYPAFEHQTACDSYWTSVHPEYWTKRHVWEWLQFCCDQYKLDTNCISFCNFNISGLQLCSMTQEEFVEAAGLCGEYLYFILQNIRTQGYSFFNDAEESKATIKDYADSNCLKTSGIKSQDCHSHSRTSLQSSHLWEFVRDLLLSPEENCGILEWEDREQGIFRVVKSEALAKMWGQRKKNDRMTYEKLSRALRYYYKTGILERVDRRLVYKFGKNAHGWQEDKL
# Method in brief: as §1
# ETV3 = biological target: T12, ETV3 (Homo sapiens, UniProt P41162-2 1-143); details: protein: recombinant; tags: N-terminal GST; dsDNA, one strand shown
# T12 sequence: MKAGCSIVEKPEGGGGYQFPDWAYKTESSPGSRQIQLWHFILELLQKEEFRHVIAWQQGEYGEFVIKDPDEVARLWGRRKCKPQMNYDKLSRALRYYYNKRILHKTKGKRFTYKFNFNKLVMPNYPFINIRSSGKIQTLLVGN
# Method in brief: as §1
# ETV6 = ETV6 (Homo sapiens, UniProt P41212 1-452); details: protein: recombinant; tags: N-terminal GST; dsDNA, one strand shown
# Method in brief: as §1
# HSF1, sequence (Q00613 whole entry): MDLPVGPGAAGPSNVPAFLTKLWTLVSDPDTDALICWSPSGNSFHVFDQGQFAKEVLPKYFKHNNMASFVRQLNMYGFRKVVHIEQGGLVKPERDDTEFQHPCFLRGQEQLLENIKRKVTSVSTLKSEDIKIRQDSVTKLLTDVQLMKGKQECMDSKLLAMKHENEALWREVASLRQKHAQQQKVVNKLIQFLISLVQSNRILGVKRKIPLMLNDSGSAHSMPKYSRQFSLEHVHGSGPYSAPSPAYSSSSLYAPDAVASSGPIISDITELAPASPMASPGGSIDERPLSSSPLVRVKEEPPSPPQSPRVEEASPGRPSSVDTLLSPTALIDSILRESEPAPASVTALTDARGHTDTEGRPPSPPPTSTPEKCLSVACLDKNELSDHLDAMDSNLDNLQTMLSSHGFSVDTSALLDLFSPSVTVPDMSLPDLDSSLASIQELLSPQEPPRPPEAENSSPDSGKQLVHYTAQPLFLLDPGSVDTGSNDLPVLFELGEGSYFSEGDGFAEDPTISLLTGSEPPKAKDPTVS
# CRX, sequence (O43186 whole entry): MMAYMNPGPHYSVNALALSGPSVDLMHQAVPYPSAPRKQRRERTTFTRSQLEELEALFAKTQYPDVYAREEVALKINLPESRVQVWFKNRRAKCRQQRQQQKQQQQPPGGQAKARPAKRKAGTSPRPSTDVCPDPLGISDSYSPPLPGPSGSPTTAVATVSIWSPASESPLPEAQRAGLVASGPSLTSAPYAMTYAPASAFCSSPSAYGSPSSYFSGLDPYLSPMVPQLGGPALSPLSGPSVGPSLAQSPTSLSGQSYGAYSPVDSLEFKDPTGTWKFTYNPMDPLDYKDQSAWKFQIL
# ETV1, sequence (P50549 whole entry): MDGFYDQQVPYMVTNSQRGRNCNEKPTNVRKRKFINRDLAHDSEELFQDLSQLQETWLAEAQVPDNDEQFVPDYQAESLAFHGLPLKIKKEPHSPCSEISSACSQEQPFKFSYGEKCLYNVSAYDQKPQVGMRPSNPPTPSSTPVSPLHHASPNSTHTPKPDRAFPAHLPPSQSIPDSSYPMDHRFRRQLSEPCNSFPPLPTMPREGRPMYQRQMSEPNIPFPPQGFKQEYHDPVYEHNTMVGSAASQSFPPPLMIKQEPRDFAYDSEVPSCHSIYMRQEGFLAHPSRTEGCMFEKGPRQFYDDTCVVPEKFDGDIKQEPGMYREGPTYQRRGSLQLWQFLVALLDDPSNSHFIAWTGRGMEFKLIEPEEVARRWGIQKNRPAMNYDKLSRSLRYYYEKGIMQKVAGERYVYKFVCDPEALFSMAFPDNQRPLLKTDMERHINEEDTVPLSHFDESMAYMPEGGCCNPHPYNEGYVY
# ETV6, sequence (P41212 whole entry): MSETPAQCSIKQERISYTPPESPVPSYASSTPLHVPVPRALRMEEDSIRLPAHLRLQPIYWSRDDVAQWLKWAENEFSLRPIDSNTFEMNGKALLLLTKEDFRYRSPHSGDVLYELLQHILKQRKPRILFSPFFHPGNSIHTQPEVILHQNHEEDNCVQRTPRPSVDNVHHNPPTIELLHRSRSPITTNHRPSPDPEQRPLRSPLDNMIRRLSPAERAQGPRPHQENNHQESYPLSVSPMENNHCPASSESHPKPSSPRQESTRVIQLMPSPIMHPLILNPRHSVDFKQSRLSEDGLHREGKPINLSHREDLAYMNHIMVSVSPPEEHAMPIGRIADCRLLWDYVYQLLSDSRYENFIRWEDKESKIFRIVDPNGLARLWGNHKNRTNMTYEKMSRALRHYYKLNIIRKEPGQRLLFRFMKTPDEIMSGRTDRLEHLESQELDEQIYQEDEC
# ELF4, sequence (Q99607 whole entry): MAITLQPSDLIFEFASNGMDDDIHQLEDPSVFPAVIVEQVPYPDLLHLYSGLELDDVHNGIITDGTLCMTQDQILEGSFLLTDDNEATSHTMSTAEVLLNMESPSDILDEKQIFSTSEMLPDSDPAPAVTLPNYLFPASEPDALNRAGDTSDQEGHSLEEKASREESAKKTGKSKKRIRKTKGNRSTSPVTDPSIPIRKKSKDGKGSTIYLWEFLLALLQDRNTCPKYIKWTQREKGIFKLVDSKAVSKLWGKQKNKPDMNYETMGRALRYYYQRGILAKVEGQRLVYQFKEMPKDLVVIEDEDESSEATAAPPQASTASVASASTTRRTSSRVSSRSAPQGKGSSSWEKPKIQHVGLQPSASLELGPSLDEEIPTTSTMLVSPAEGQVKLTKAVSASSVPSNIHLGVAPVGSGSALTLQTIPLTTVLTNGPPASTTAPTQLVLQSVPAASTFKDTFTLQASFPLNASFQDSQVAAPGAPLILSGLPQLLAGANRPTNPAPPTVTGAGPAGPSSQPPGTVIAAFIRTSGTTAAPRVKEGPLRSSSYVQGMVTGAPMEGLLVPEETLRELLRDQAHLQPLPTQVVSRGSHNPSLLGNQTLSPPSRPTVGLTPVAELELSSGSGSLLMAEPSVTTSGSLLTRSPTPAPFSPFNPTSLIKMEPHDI
# ETV5, sequence (P41161 whole entry): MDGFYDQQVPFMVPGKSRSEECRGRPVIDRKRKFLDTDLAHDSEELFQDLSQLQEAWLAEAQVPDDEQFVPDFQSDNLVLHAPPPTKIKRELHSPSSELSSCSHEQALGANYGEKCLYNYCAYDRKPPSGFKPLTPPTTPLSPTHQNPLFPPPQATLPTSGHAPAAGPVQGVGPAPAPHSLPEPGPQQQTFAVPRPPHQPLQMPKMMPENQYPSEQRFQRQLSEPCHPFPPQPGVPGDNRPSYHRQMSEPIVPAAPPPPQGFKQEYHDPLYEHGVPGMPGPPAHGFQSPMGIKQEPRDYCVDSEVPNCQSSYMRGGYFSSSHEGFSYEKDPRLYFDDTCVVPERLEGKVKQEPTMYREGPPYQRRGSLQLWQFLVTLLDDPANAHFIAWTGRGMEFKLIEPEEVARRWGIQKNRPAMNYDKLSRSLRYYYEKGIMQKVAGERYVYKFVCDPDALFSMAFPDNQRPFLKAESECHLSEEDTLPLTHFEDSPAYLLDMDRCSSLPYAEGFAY
sequence,measurement,setting,value
TTGCAC,binding signal,FEV,"1.24 fold enrichment (6-mer frequency, TF over GST control)"
same,binding signal,ETV5,"1.24 fold enrichment (6-mer frequency, TF over GST control)"
same,binding signal,HSF1,"1.1 fold enrichment (6-mer frequency, TF over GST control)"
same,binding signal,SPIC,"1.07 fold enrichment (6-mer frequency, TF over GST control)"
same,binding signal,ELF4,"1.31 fold enrichment (6-mer frequency, TF over GST control)"
same,binding signal,ELK4,"1.31 fold enrichment (6-mer frequency, TF over GST control)"
same,binding signal,ETV2,"1.22 fold enrichment (6-mer frequency, TF over GST control)"
same,binding signal,ELF3,"1.23 fold enrichment (6-mer frequency, TF over GST control)"
same,binding signal,CRX,"1.11 fold enrichment (6-mer frequency, TF over GST control)"
same,binding signal,ETV1,"1.22 fold enrichment (6-mer frequency, TF over GST control)"
same,binding signal,ERF,"1.3 fold enrichment (6-mer frequency, TF over GST control)"
same,binding signal,ETV3L,"1.38 fold enrichment (6-mer frequency, TF over GST control)"
same,binding signal,ETS2,"1.11 fold enrichment (6-mer frequency, TF over GST control)"
same,binding signal,SPDEF,"1.22 fold enrichment (6-mer frequency, TF over GST control)"
same,binding signal,ETV7,"1.26 fold enrichment (6-mer frequency, TF over GST control)"
same,binding signal,ELF5,"1.22 fold enrichment (6-mer frequency, TF over GST control)"
same,binding signal,ETV3,"1.23 fold enrichment (6-mer frequency, TF over GST control)"
same,binding signal,ETV6,"1.26 fold enrichment (6-mer frequency, TF over GST control)"
